Bioassay records deposited in PubChem BioAssay by several laboratories.
Only some compounds are listed: those with a hit (about 3.8% of all), similar ones and a draw of the others.
ERa coact inh: blocks coactivator binding to human estrogen receptor alpha; P03372; TR-FRET ER-alpha LBD / SRC-1 peptide, estradiol-bound; inhibition, % at 25.6 µM; 86,000 compounds, 1.7% hits; in the data active = inhibition above about 50%;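 note: 0% = receptor plus peptide control and 100% = peptide only without receptor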
MT1-MMP txn act: activates MT1-MMP transcription. HT1080 MT1-MMP promoter luciferase reporter, luminescence, overnight; stronger effect = higher value. activation factor at 10 µM. 86,000 compounds, 0.16% hits. AID 750;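 active = activation factor of at least 2 for MT1-MMP transcription at 10 µM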
ERb coact inh: blocks coactivator binding to human estrogen receptor beta | Q92731 | TR-FRET ER-beta LBD / SRC1-Cy5 peptide binding; receptor agonist-loaded with 1 µM estradiol | inhibition, % at 25.6 µM | 86,000 compounds, 1.3% hits | AID 633;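 active = compounds whose percent inhibition of the receptor-coactivator binding signal exceeds about 50% in the single-dose screen, limit read from the data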;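 note: 0% = receptor plus peptide wells without compound and 100% = peptide-only wells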
Target sequence (Q92731 whole entry, looked up, the tested form may be a part): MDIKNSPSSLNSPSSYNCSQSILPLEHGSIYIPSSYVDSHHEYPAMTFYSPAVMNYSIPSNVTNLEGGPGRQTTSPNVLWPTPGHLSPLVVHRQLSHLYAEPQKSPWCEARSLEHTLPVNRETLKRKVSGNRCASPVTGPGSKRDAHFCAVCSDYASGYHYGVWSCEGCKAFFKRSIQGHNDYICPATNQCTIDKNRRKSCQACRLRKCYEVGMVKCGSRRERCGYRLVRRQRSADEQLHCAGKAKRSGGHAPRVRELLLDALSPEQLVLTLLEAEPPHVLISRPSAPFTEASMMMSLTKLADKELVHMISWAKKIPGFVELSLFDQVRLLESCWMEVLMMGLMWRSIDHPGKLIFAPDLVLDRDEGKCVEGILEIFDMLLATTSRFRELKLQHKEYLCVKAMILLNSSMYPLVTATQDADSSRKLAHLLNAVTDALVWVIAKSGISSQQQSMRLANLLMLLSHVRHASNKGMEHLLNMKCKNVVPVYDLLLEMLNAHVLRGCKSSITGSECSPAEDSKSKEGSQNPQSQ
DAT uptake mod: human DAT dopamine uptake with cocaine, either direction; Q01959; LLC-PK1 hDAT cells, [14C]-dopamine uptake with cocaine IC80; actives deviate in either direction; AID 449768; 110,000 compounds, 1.3% hits; B-score at 10 µM;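 active = Z score or B-score, a plate-position-corrected score, falls beyond the plate's 99.7% confidence bounds, in either direction; inactive = both scores lie inside the 99.7% bounds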;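 note: scored against the spread of the other compound wells on the same plate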
ERa coact pot: ER-alpha (human) coactivator binding potentiation. P03372. TR-FRET ERalpha-LBD/SRC-Cy5 coactivator binding, 2 h; 100 = basal binding, no effect. coactivator binding (% of control), % at 25.6 µM. 86,000 compounds, 1.3% hits; in the data active = activity above about 200%;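 note: binding measured in presence of low estradiol as agonist stimulus; 0% = peptide alone without receptor and 100% = receptor with peptide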
Numbers without * were called inactive; nt = not tested or not shown; [ ] = another dose, or the depositor's remark.

SMILES	ERa coact inh	MT1-MMP txn act	ERb coact inh	DAT uptake mod	ERa coact pot
COc1ccc(-c2c(C3=CCCCC3)oc3ccc(-c4ccc5c(c4)OCO5)cc23)cn1	nt	nt	nt	0.35	nt
N#Cc1cc2ccccc2nc1SCC(=O)Nc1ccccc1N1CCOCC1	nt	1.2	nt	nt	nt
CC(=O)NC(C)C(=O)OCC(=O)Nc1ccc(Br)cc1 (stereo not drawn)	78*	1.5	36	-1	109
Cc1csc(NC(=O)c2cc3c(s2)CCCCC3)n1	-3	0.6	-12	-0.87	104
Cc1cc(C)c2cc3c(ccn3C3OC[C@H](O)[C@H](O)[C@H]3O)cc2n1 (stereo partly drawn)	18	1.2	52*[fluorescence artefact?]	-0.76	83
Clc1ccc(-c2nnc3sc(-c4ccc(Br)o4)nn23)cc1	56*[fluorescence artefact?]	1	56*[fluorescence artefact?]	0.6	144
O=C(Cn1cc2c(n1)CCCCC2)Nc1c(F)c(F)cc(F)c1F	nt	nt	nt	0.64	nt
N#C/C(=C(/O)COC(=O)Cc1c[nH]c2ccccc12)c1nc2ccccc2[nH]1	29	1.1	11	-0.15	59
Cn1c(SCC(=O)NC(=O)NCc2ccco2)nnc1-c1ccccc1	59*[fluorescence artefact?]	1	52*[fluorescence artefact?]	0.36	142
CC(C)(CO)Nc1ccc([N+](=O)[O-])cc1[N+](=O)[O-]	nt	nt	nt	-2.6*	nt
COCCn1c(-c2ccc(-c3ccccc3Cl)o2)nc2c1c(=O)[nH]c(=O)n2CC(C)C	8	1	9	0.7	208*
CCCCCNC(CC(=O)Nc1ccc(OC)cc1)C(=O)O (stereo not drawn)	-7	1.1	1	nt	788*[fluorescence artefact?]
COc1cc(C2Nc3cccc4cccc(c34)N2)cc(OC)c1O	54*[fluorescence artefact?]	1	82*[fluorescence artefact?]	1.7	46
S=C(Nc1ccccc1)Nc1ccccc1C#Cc1ccccc1	nt	1.1	nt	nt	nt
COc1ccc(OC)c(N(CC(=O)N2CCc3ccccc3C2)S(C)(=O)=O)c1	-3	1.2	-5	-1.1	99
CCOc1ccc(C(=O)CCN2CCCCC2)cc1	-2	1.2	59*	0.26	92
Cc1ccnc(NS(=O)(=O)c2ccc(NC(=O)C34CC5CC(C)(CC(C)(C5)C3)C4)cc2)n1	3	1.1	-3	2.8*	99
Cc1ccc(-c2n[nH]c(=S)n2/N=C/C=C\c2ccccc2[N+](=O)[O-])cc1	52*	1	49	0.39	270*[fluorescence artefact?]
CC1(C)Cc2c(C#N)c(OCC(=O)c3ccc(Cl)cc3)nc(-c3ccco3)c2CO1	-10	1	-4	-2.4*	104
O=C(Nc1cc(C(F)(F)F)ccc1N1CCCCC1)c1ccc(Br)o1	-4	1.1	-2	-0.031	110
Cn1c(CNc2ccc(Cl)cc2)nnc1SCc1ccccc1	-46	1.2	-17	0.28	101
COc1ccc(N2C(=O)CSC2c2ccc3c(c2)OCO3)cc1 (stereo not drawn)	-3	1.2	4	0.11	106
CCOC(=O)Cc1csc(NC(=O)CCN2C(=O)c3ccccc3C2=O)n1	2	1.2	97*[fluorescence artefact?]	0.93	98
C[C@H]1O[C@H](O[C@H]2[C@H](O)[C@@H](O)[C@@H](O[C@H]3[C@H](O)[C@@H](O)C(O)O[C@@H]3CO)O[C@@H]2CO)[C@H](O)[C@@H](O)[C@@H]1N[C@H]1C=C(CO)[C@@H](O)[C@H](O)[C@H]1O (stereo partly drawn)	nt	nt	nt	-0.17	nt
Cc1cc(C)nc(NC2=NCC(=O)N2c2cc(Cl)cc(Cl)c2)n1	-36	1	-2	0.061	474*[fluorescence artefact?]
SMILES	ERa coact inh	MT1-MMP txn act	ERb coact inh	DAT uptake mod	ERa coact pot
Cc1cc(N2CCN(Cc3ccccc3)CC2)n2nc(C)c(-c3ccccc3)c2n1	8	1	17	0.013	86
CCOC(=O)N1CCC(NC(=O)Cn2ncn3c(cc4sc(CC)cc43)c2=O)CC1	44	1.2	57*[fluorescence artefact?]	nt	112
COC(=O)c1ccc(C(NC(=O)OCc2ccccc2)/C(=C/[C@@H](C)C(=O)NCc2ccccc2)C(F)(F)F)cc1 (stereo partly drawn)	nt	1.1	nt	nt	nt
COc1ccc(-c2nc3c(c(=O)[nH]c(=O)n3Cc3ccccc3)n2Cc2ccccc2)cc1	nt	nt	nt	-0.029	nt
Cc1csc(-c2cnn(-c3ccccc3)c2NC(=O)c2ccc(C(F)(F)F)cc2)n1	-1	1.2	-5	1	87
O=C1[C@H]2[C@@H](C(=O)N1c1cc(Cl)cc(Cl)c1)[C@]1(C(=O)Nc3ccccc31)N1CCC[C@@H]21	8	1.1	6	3.8*	69
CCC1=C2CC[C@H]3C(=O)N(C)C(=O)[C@H]3[C@H]2[C@@]2(C)C(=O)N(CC3CC3)C(=O)N2C1=O	nt	1.1	nt	nt	nt
CCC1SC2=NC(C)=C(C(=O)OCCOC)C(/C=C/c3ccccc3OC)N2C1=O (stereo not drawn)	-4	1.1	-5	-7.6*	82
COc1ccc(C2=[N+]([O-])C(C)(C)N(O)C2C)cc1 (stereo not drawn)	-19	1	-9	-1.7	101
CCOc1ccc(S(=O)(=O)N2c3ccccc3CC2C)cc1 (stereo not drawn)	-10	0.5	4	-2.7*	90
O=C(CCn1c(=S)[nH]c2cc3c(cc2c1=O)OCO3)N1CCc2ccccc2C1	6	0.9	15	nt	104
Cc1cc(=O)n2nc(-c3ccccc3)sc2c1C#N	-2	1.1	8	2.5*	107
COC(=O)c1cc2c(C)nn(-c3ccccc3)c2s1	21	1.1	22	-0.1	246*
O=C(Nc1ccccc1)c1ccc(NC2CCCCC2)c(S(=O)(=O)N2CCOCC2)c1	-1	1.1	7	0.81	111
Cn1cnnc1SCC(=O)Nc1sc2c(c1C(N)=O)CCC2	94*[fluorescence artefact?]	1.1	93*[fluorescence artefact?]	-0.47	13
COc1ccc(C[C@H]2CN3C(=NC[C@@H]3C(C)C)N2CCNC(=O)c2ccc(C)c(Br)c2)cc1	nt	nt	nt	-3.2*	nt
COc1ccc(CONS(=O)(=O)c2ccc(NC(C)=O)cc2)cc1Cl	nt	nt	nt	-0.48	nt
CC(C)=CCCC1(C)C=Cc2c(c(C)cc3c2[nH]c2cc(O)ccc23)O1 (stereo not drawn)	nt	nt	nt	-0.031	nt
COC(C[C@@H](O)[C@@H](C)[C@H](O)COCc1ccccc1)OC	nt	nt	nt	-1.5	nt
CC(C)(C)OC(=O)N[C@@H](Cc1ccccc1)c1nnc(SCC(=O)O)o1	3	1	92*[fluorescence artefact?]	-0.66	101
C=CC(C)(C)c1cc2cc3ccoc3cc2oc1=O	nt	nt	nt	1.3	nt
CCn1c(=O)cc(OCC(=O)Nc2ccc(C)cn2)c2ccccc21	1	1.1	-2	-0.054	81
COc1ccc(-c2nc3c(c(=O)[nH]c(=O)n3Cc3ccccc3)n2C)cc1	35	nt	41	-0.59	270*[fluorescence artefact?]
COc1ccc(-c2coc3cc(O)cc(O)c3c2=O)cc1	2	1.1	12	1.3	82
COc1cc(C(=O)N2CCN(S(=O)(=O)c3ccc(F)cc3)CC2)cc(OC)c1OC	-5	nt	67*[fluorescence artefact?]	0.074	101
C=CC1CN(C(=O)OCC(Cl)(Cl)Cl)C2CC3c4ccc(OC)cc4NC3C3CC1C2CO3 (stereo not drawn)	nt	nt	nt	-0.3	nt
CCOc1ccc(NC(=O)c2ccccc2OCC(=O)c2ccc(C)cc2)cc1	nt	nt	nt	-0.27	nt
